Activity calls are given as the source filed them. Unless noted, no rule for the calls is given here.

Test [1] in a line: resazurin metabolic signal in HepG2 cells – cell-based, resazurin fluorescence, 24 h, PK04 Diversity Set, profiling panel (AID 1172). Also: test concentration not given here. Conditions: HepG2 viability, higher = more signal.
The nature of test [2]: budding yeast growth changes without added modifier – OD600, strain BY4716, 24 h, basal condition, primary screen (AID 1173). The settings on record: S. cerevisiae BY4716 growth, OD600, 24 h; higher = more signal, called active from +8 up or from −8 down.
Test [3] is described as follows: viability profiling in MM1S myeloma cells – cell-based, resazurin fluorescence, basal, 24 h, PK04 Diversity Set, profiling panel (AID 1174).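 Also: MM1S multiple myeloma cell line; test concentration not given here.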 The settings on record: higher = more signal, called active from +8 up or from −8 down.
The target in test [4] is Dihydroorotate dehydrogenase (quinone), mitochondrial (Plasmodium falciparum (isolate 3D7)) (UniProt Q08210). Briefly: inhibition of P. falciparum DHODH – biochemical, C-terminal His tag, absorbance 600 nm, primary screen (AID 1175).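 Also: recombinant parasite enzyme with a five histidine tag at its C terminus; test concentration not given here.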 The settings on record: PfDHODH enzyme, DCIP absorbance 600 nm; higher = more signal, called active from +8 up or from −8 down.
Test [5] in a line: inhibition of PAO1 biofilm formation – strain PAO1, LB-PBS medium, absorbance 600 nm, primary screen (AID 1176). Also: test concentration not given here. Conditions: P. aeruginosa PAO1 growth/biofilm, A600, 12 h; higher = more signal.
Test [6] can be described thus: growth modulation of vineyard yeast isolate – strain RM11-1a, OD600, basal, 24 h, primary screen (AID 1177).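 Also: cultures grown under basal conditions with no added stressor; test concentration not given here.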 The settings on record: S. cerevisiae RM11-1a growth, OD600, 24 h; higher = more signal, called active from +8 up or from −8 down.
Test [7] in a line: growth of efflux-deficient E. coli DRC39 – strain DRC39, OD650, 24 h, E. coli filamentation inducers, primary screen (AID 1178).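 Also: growth measured as culture turbidity by optical density at 650 nm; test concentration not given here.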 Conditions: E. coli DRC39 acrAB, higher = more signal, called active from +8 up or from −8 down.
Test [8] can be described thus: growth of efflux-deficient E. coli DRC39 – strain DRC39, OD650, 48 h, E. coli filamentation inducers, primary screen (AID 1179).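 Also: screen aims at cell division blockers that make cells filament.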 The settings on record: E. coli DRC39 delta-acrAB growth, higher = more signal, called active from +8 up or from −8 down.
A short description of test [9]: viability profiling in RPMI8226 myeloma cells – cell-based, resazurin fluorescence, basal, 24 h, PK04 Diversity Set, profiling panel (AID 1180).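 Also: RPMI8826 multiple myeloma cell line at 5000 cells per well; test concentration not given here.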 Conditions: higher = more signal.
Test [10] concerns the target E3 ubiquitin-protein ligase XIAP (Homo sapiens) (UniProt P98170). The test is described as follows: small molecules binding XIAP protein – biophysical, small-molecule microarray, fluorescence 635 nm, primary screen (AID 1181).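 Also: score merges 667 nm emission and signal to noise over triplicate slides.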 The settings on record: higher = more signal.

Sequence of Dihydroorotate dehydrogenase (quinone), mitochondrial (Plasmodium falciparum (isolate 3D7)) (Q08210 whole entry, looked up): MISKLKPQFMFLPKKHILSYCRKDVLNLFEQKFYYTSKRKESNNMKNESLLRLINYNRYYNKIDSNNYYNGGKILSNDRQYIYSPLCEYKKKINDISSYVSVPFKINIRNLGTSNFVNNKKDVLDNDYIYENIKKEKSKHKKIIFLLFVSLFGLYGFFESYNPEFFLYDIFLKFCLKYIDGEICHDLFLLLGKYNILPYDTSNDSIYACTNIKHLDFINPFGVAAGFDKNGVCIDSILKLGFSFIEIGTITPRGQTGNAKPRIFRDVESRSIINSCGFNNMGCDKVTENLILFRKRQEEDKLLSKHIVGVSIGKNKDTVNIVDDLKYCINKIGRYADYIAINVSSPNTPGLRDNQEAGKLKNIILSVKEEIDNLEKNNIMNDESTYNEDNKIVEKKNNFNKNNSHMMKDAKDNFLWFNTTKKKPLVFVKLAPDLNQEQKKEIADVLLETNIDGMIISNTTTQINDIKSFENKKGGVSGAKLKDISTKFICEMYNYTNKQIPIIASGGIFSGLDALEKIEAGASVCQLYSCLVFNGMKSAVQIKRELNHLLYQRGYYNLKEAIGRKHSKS
Sequence of E3 ubiquitin-protein ligase XIAP (Homo sapiens) (P98170 whole entry, looked up): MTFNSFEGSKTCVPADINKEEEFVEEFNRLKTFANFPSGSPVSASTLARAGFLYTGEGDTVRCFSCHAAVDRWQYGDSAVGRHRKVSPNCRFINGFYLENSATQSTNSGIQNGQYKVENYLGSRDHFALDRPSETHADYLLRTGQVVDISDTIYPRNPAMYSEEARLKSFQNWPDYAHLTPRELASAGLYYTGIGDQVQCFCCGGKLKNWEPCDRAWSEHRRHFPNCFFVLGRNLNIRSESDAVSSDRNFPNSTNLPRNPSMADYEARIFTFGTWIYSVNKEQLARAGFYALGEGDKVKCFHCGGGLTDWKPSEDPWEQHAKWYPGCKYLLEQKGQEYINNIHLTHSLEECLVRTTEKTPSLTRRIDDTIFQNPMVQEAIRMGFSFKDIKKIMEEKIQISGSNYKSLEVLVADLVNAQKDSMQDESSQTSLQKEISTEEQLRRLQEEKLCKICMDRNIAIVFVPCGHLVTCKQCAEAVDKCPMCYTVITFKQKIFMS

With `NC(=O)NCC#Cc1ccc2c(c1)[C@]1(C(=O)N2)[C@H](C(=O)Nc2nc3ccccc3s2)[C@H]2C(=O)O[C@H](c3ccccc3)[C@H](c3ccccc3)N2[C@@H]1c1ccc(OCCO)cc1`, the z-score in test [1] is 1.1; in [2], 1.12 (inactive); in test [3], 0.365 (inactive); in [5], 3.99 (inactive); in test [6], 1.27 (inactive); in test [7], 0.426 (inactive). Further, the values for the z-score in test [8] and in test [9] were -0.221 (inactive) and -0.271, respectively. In addition, the results for the composite z-score in [4] and in test [10] were -0.396 (inactive) and 0.013, respectively.

Take `CN1C=C(C(=O)OCCS(C)(=O)=O)C(C(=O)OCCS(C)(=O)=O)=CC(CCCO)=CC1c1ccc(CN2CCCC2)cc1` (stereo not given): the z-score in [1] is -0.533; in [2] it was -2.02 (inactive); in [3] it was 0.0555 (inactive); in [5], 0.719 (inactive); in [6] it was 0.27 (inactive); in [7], 0.364 (inactive). Moreover, the values for the z-score in test [8] and in test [9] were 0.121 (inactive) and 0.274, respectively. Moreover, the values for the composite z-score in test [4] and in [10] were -0.379 (inactive) and -0.0525, respectively.

For the compound `CCN(CC)c1ccc(N2CC=CC34O[C@@H]5C=CCOC(=O)[C@@H]5[C@H]3C(=O)N(CCCO)[C@@H]4C2=O)cc1` (stereo not given in full), the z-score in test [1] was -0.527; in test [2], -0.746 (inactive); in [3], 0.242 (inactive); in test [5], 0.537 (inactive); in test [6] it was -0.049 (inactive); in test [7] it was 1.27 (inactive). The values for the z-score in test [8] and in test [9] were 0.715 (inactive) and 0.4, respectively. The composite z-score in [4] is -1.47 (inactive); in [10] it was 0.107.

`COCCOC(=O)N1C(=O)[C@@]2(c3cc(C#CC4=CCCCC4)ccc31)[C@H](C(=O)N1CCc3cc(OC)c(OC)cc3C1)[C@H]1C(=O)O[C@H](c3ccccc3)[C@H](c3ccccc3)N1[C@@H]2c1ccc(O)cc1`: the z-score in [1] was -0.03; in test [2] it was 0.935 (inactive); in [3] it was -0.0713 (inactive); in [5], 0.802 (inactive); in test [6], 2.23 (inactive); in [7], -0.724 (inactive). The z-score in test [8] was -0.169 (inactive); in test [9], 0.485. For the same compound, the composite z-score is 0.0434 (inactive) in test [4] and 0.072 in test [10].

Take `COCCOC(=O)N1C(=O)[C@@]2(c3cc(C#CCCO)ccc31)[C@H](C(=O)N1CCN(c3ncccn3)CC1)[C@H]1C(=O)O[C@H](c3ccccc3)[C@H](c3ccccc3)N1[C@@H]2c1ccc(O)cc1`: the z-score in test [1] is -0.335; in [2] it was -0.142 (inactive); in [3], 0.359 (inactive); in [5], 1.85 (inactive); in test [6], 0.135 (inactive); in test [7], 0.947 (inactive). Also, the figures for the z-score in test [8] and in [9] were 1.6 (inactive) and 0.818, respectively. Besides, the results for the composite z-score in test [4] and in test [10] were -1.22 (inactive) and -0.031, respectively.

For the compound `CC(=O)c1ccc(C(O)C2C=CC3C(=O)N(C)C(=O)C3N2NC(=O)OC(C)(C)C)cc1` (stereo not given), the z-score in test [1] is -1.69; in [2], 1.74 (inactive); in test [3], -1.04 (inactive); in test [5] it was 0.378 (inactive); in [6], 0.845 (inactive); in [7] it was -0.9 (inactive). Also, the z-score in [8] was -0.47 (inactive); in test [9] it was -1.05. The composite z-score in test [4] was 0.625 (inactive); in [10], 0.155.

For `CN(C)C(=O)[C@@]1(CCS(=O)(=O)c2ccccc2)N=C(c2ccc(OCCCO)cc2)O[C@H]1c1ccccc1N=[N+]=[N-]`, the z-score in test [1] was -0.679; in test [2] it was 0.135 (inactive); in test [3], -0.517 (inactive); in test [5], -0.0558 (inactive); in test [6], -0.241 (inactive); in test [7], -0.068 (inactive). Moreover, the z-score in [8] was 0.0077 (inactive); in test [9], -1.68. Also, the results for the composite z-score in test [4] and in test [10] were -0.926 (inactive) and -0.0676, respectively.

For the compound `C[N+](C)(C)CCCCCCNC(=O)[C@H]1C[C@H]2C(=O)NCC(=O)N2[C@H]1c1cccc(OCCO)c1`, the z-score in test [1] is 0.547; in test [2], -0.316 (inactive); in [3] it was -0.0342 (inactive); in [5] it was -0.0743 (inactive); in test [6] it was 0.254 (inactive); in test [7], -0.129 (inactive). Moreover, the z-score was -0.285 (inactive) in [8] and -0.252 in [9]. Further, the composite z-score is -0.97 (inactive) in test [4] and 0.0402 in [10].

As for `CO[C@H]1O[C@H](CO)[C@@H](OC(=O)Nc2ccc(C(F)(F)F)cc2)[C@H](OC(=O)Nc2ccccc2-c2ccccc2)[C@@H]1OC(=O)Nc1ccccc1-c1ccccc1`, the z-score in test [1] is -0.889; in test [2] it was 0.28 (inactive); in test [3], -1.74 (inactive); in [5], 0.77 (inactive); in test [6], 1.21 (inactive); in test [7] it was -1 (inactive). The results for the z-score in [8] and in test [9] were 0.0484 (inactive) and -0.94, respectively. For the same compound, the composite z-score in test [4] is 0.0823 (inactive); in test [10] it was -0.184.

In the case of `Cc1ccc(F)cc1S(=O)(=O)N[C@@H]1CCN(Cc2ccc3[nH]ccc3c2)C1`, the z-score in test [1] is -1.14; in [2], -2.59 (inactive); in test [3], -0.946 (inactive); in test [5] it was -0.189 (inactive); in [6], -0.773 (inactive); in [7], -1.37 (inactive). Also, the z-score in test [8] is -4.18 (inactive); in [9], -0.73. Also, the figures for the composite z-score in test [4] and in test [10] were -0.203 (inactive) and -0.144, respectively.

`COc1cccc(C[C@H]2C[C@@H](CO[Si](C(C)C)(C(C)C)C(C)C)N3C(=O)[C@@]4(C(C)=O)O[C@@]23[C@@H]2C(=O)N(C)C(=O)[C@@H]24)c1`: the z-score was 0.65 in test [1]; 0.294 (inactive) in test [2]; -0.494 (inactive) in test [3]; 0.82 (inactive) in test [5]; 0.993 (inactive) in test [6]; -0.493 (inactive) in test [7]. Moreover, the z-score in test [8] was -0.638 (inactive); in test [9], -0.334. Also, the composite z-score was 0.0539 (inactive) in test [4] and 0.0082 in test [10].

As for `CCN(CC)c1ccc(N2CC=CC34O[C@@H]5C=CCOC(=O)[C@@H]5[C@H]3C(=O)N(CCO)[C@@H]4C2=O)cc1` (stereo not given in full), the z-score is 0.534 in test [1]; -0.0592 (inactive) in test [2]; 0.762 (inactive) in test [3]; -0.978 (inactive) in test [5]; 0.964 (inactive) in test [6]; 1.15 (inactive) in test [7]. Moreover, the z-score was 1.36 (inactive) in test [8] and 0.828 in test [9]. The composite z-score in test [4] is -0.675 (inactive); in test [10], 0.147.

Values taken from PubChem BioAssay.
